ClpP mod: qHTS Assay for Activators of ClpP; ATP-dependent Clp protease proteolytic subunit (Bacillus subtilis (strain 168)), P80244; purified B. subtilis ClpP, FRET peptide cleavage, 20 min; Potency, µM (series often up to 57.5 µM), inactives show at the highest dose activity change, negative = active; hit rate 1.9% among 340,000; AID 651965, 2013; active = well fitted falling curve with a large enough effect; inconclusive = small, poorly fitted or top-dose-only effect; inactive = no such curve, though single readings can be large or run the other way; also: potency is read from the fitted curve at half-maximal effect; the source files actives as falling curves though it sought activators and does not explain the sign; nearly all actives have a fitted effect of over 65% in size
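ClpP 10 microg/mL final, pH 8 Tris/KCl buffer with BSA, glycerol, Tween-20; compound pinned in; FRET-FV substrate; RT 20 min; Ex320/Em430; ΔFRET vs ADEP 5.8 microM, DMSO, no enzyme.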
GLP1R cytotox: cytotoxic in the GLP-1 receptor inverse agonist counter-screen | AID 624418 | hit rate 0.13% among 410,000 | HEK293 cAMP-luciferase reporter cells, luminescence, 24 h | Potency, µM (highest dose often 38.3 µM), inactives show at the highest dose activity change, negative = inhibition, most hits filed as inhibitors;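 also: loss of luciferase light is scored as toxicity; potency is read from the fitted curve at half-maximal effect; % is scaled to controls: 0 for no effect and ±100 for the full control effect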
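Here, cytotoxicity is scored as loss of luminescence. The MLSMR collection was tested on cells seeded in medium containing 10% Nu serum, with a 24 hr compound exposure preceded by 12 hours of culture.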
GLP1R inv ag: inverse agonists of human GLP-1 receptor | P43220 | HEK293 GLP-1R CRE-luciferase, luminescence, 24 h; GLP-1R form is constitutively active | Potency, µM (top dose mostly 38.3 µM), inactives show at the top dose activity change, negative = inhibition, most hits filed as inhibitors | hit rate 1.6% among 410,000 | AID 624417; also: potency is read from the fitted curve at half-maximal effect; % is scaled to controls: 0 for no effect and ±100 for the full control effect; nearly all actives have a fitted effect of over 55% in size
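HEK293 cells stably co-expressing constitutively active GLP-1R and a cAMP-responsive luciferase reporter were seeded in DMEM with 10% Nu serum, given compounds after 12 h, and incubated 24 h at 37 deg C. Luminescence was then read.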
D3 antag: antagonists of human D3 dopamine receptor; hit rate 2.5% among 360,000; max response, negative = inhibition, %; P35462; D3R cells, DiscoveRx beta-arrestin luminescence, antagonist mode; hits give low values; AID 652054; in the data active = max response below about -50%; inconclusive = no clear call, values can overlap the other calls; also: % is scaled to controls: 0 for no effect and ±100 for the full control effect
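Cells expressing the human receptor were seeded at 1500 cells/well, incubated overnight at 37 degrees C in 5% CO2, then exposed to library compounds with dopamine controls for 90 minutes at 37 degrees C before luminescent detection.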
GLP-1R agonist: activates the human GLP-1 receptor. hit rate 0.007% among 380,000. P43220. Potency, µM (titrated, usually from 45.6 µM), for the others: top-dose activation, actives largely listed as activators. HEK293 GLP-1R CRE-luciferase, luminescence, 4-6 h; cells express a hypersensitive GLP-1R form; also: potency is read from the fitted curve at half-maximal effect; % of control where 0% means no effect
DRD3 agonist: agonists of human D3 dopamine receptor; P35462; max activation, %; D3R DiscoveRx beta-arrestin cells, luminescence, 90 min; hit rate 0.58% among 410,000; in the data active = max activation above about 30%; also: 0% is about no effect
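Agonist mode: compounds and dopamine controls were applied to plated cells for 90 min at 37 degrees C after an overnight attachment at 1500 cells/well. Luminescent read-out followed 30 - 60 minutes at room temperature with DiscoveRx detection reagent.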
Active calls of the source: *; u = inconclusive; x = not tested or not shown; [ ] = dose if it differs, or a comment. Rows were chosen to be rich in hits. Some 5.7% of all compounds tested hit in one or more screens of this group. Unless noted, calls follow the shape of the dose curve; as a rule, active = well fitted curve in the direction sought with a large enough effect; inconclusive = small, poorly fitted or top-dose-only effect, or another doubt; inactive = no such curve, though single readings can be large; an effect the other way counts as inactive or inconclusive.

SMILES | ClpP mod | GLP1R cytotox | GLP1R inv ag | D3 antag | GLP-1R agonist | DRD3 agonist
Brc1cccc(OCCN2CCCCC2)c1 | 0% | -4% | -5% | -92* | 1% | -36
Cc1sc2ncn(CC(=O)Nc3ccc(C(F)(F)F)cc3)c(=O)c2c1S(=O)(=O)N1CCN(C)CC1 | 1% | -16% | u | x | x | -12
CCCCn1cc(S(=O)(=O)c2ccc(Cl)cc2)c(=O)c2cc(F)c(N3CCCCC3)cc21 | -4% | -10% | 9% | x | x | -10
c1ccc(COc2ncnc3c2ncn3CCCNC2CCN(Cc3ccccc3)CC2)cc1 | 0% | u | 7.1µM* | 1 | -1% | 1
CCC1CCc2c(sc(NC(=O)c3ccco3)c2C(N)=O)C1 (stereo not drawn) | -21% | -4% | 19% | 17 | 3% | 7
COc1cccc(CN2CCC2(C)C(=O)Nc2cccc3cccnc23)c1F (stereo not drawn) | 28µM* | -37% | u | 3 | 29% | -3
CCOC(=O)c1c(-c2ccccc2)[nH]c2ccc(O)cc12 | 32µM* | 9% | u | -18 | 2% | -4
CCOCCCNC(=O)c1cc(Sc2ccc(C)cc2)nc2ccccc12 | -6% | 1% | 10µM* | -28 | 9% | 0
Cc1ccc(-c2[nH]ncc2CNCc2ccccc2)cc1 | 1% | x | x | x | x | x
COc1ccccc1CNC(=O)CCCc1nnc2n(CC(C)C)c(=O)c3sccc3n12 | -5% | -12% | 2% | x | x | -9
CCOC(=O)c1[nH]c(C)c(C(=O)OCC)c1C | 1% | -4% | 18% | -20 | u | -2
CCc1ccc(OCc2cc(=O)n3cc(C)sc3n2)cc1 | -1% | 0% | 17% | x | 2% | 2
CC(=O)NC1=NC(=O)/C(=C/c2cn(C(C)=O)nc2-c2ccccc2)S1 | 1% | -4% | u | 0 | -11% | -1
Cc1ccc(C)c(Nc2cc(C)nc3ccccc23)c1 | -4% | u | 7.1µM* | 0 | -6% | -6
CC(C)C[C@H]1CNC(=S)N1CC1CCN(CCCCc2ccccc2)CC1 | -1% | -8% | u | -91* | -3% | -45
Cc1ccccc1OC(=O)CSc1nnc(-c2ccc(F)cc2)o1 | 1% | -2% | 5% | x | x | 5
O=C(NCc1ccc(Cl)cc1)c1cc2c(s1)-c1ccccc1SC2 | 32µM* | -4% | u | x | x | -5
CCOc1ccccc1N1CCN(CC(O)COCc2cccs2)CC1 (stereo not drawn) | x | 1% | u | -85* | 3% | -25
Cc1cc(C)n(C(=O)c2ccccc2[N+](=O)[O-])n1 | 35µM* | 54% | 0% | 1 | 1% | -4
Cc1ccc([N+](=O)[O-])cc1NC(=O)CN1CCCCC1 | -4% | 13% | -29% | -78* | 11% | -3
COCCCNC(=O)[C@H](Cc1ccccc1)NC(=O)CC[C@H]1O[C@@H](n2ccc(=O)[nH]c2=O)[C@H](O)[C@@H]1O | -8% | -3% | 6% | -56* | 5% | -9
CCOc1ccccc1C(=O)Nc1cc(Cl)ccc1O | -10% | u | 7.1µM* | 7 | 0% | 2
O=C(Nc1ccccc1)c1cccc2c(=O)c3c([nH]c12)CCCC3 | 0% | 6% | 0% | x | x | 6
O=C(NCCO)C1CCN(C(=O)c2ccc(-c3ccccc3)cc2)CC1 | 32µM* | 5%[7.66 µM] | 0%[7.66 µM] | -25 | 4% | 0
CC(C)c1nc(N2CCCC2)c(C#N)c2c1CCCC2 | 28µM* | -2% | u | 0 | 0% | 5
SMILES | ClpP mod | GLP1R cytotox | GLP1R inv ag | D3 antag | GLP-1R agonist | DRD3 agonist
CC(C(=O)Nc1ccc(C#N)cc1)N(C)CC(=O)Nc1ccccc1Br (stereo not drawn) | 0% | -5% | 11µM* | -6 | 2% | -1
CC(C)NCC(O)COC1CCC(C(C)(C)C)CC1 (stereo not drawn) | x | u | 7.1µM* | -24 | -4% | 4
CCC1(C2C=COC=C2)NC(=O)NC1=O (stereo not drawn) | -1% | -1% | 5% | -17 | 0% | -3
COc1cc2c(cc1OC)CN(CCC(C)c1ccc(Cl)cc1)CC2 (stereo not drawn) | x | -20% | u | -91* | 0% | -14
CN1CCN(c2ncccc2S(=O)(=O)N2CCCCC2)CC1 | -8% | -13% | -21% | -67* | -1% | -15
Cc1ccccc1OCCC(=O)Nc1cccc(S(=O)(=O)Nc2ccccc2Cl)c1 | 14µM* | -7% | u | 2 | -1% | 6
CC1Cc2ccccc2C[N+]1(C)CC(=O)c1ccc(I)cc1 (stereo not drawn) | 1% | x | x | x | x | x
OCCNC1=NCCN1 | 32µM* | -11% | 11% | -8 | -15% | 7
O=C(CCCc1ccccc1)Nc1ccnn1C1CCN(Cc2ccccc2F)CC1 | 0% | -1% | u | -15 | 5% | -2
CCCNc1ncnc2c1c(-c1ccccc1)cn2-c1ccccc1 | -16% | -4% | 10µM* | x | x | 1
CCOC(=O)C(=CNc1cccnc1Oc1ccc(C)c2c1CCC2)C(=O)OCC | -1% | 8% | 7% | 67 | 1% | 37*
COc1ccc(-n2c(=O)c3c4c(sc3n3c(SC(C)C)nnc23)COC(C(C)C)C4)cc1 (stereo not drawn) | -1% | 3% | -3% | x | x | 5
CCN1CCc2c(C#N)c(N3CCOCC3)nc(NCc3ccccc3)c2C1 | 2% | 103% | -27% | 16 | 0% | -4
CC(=O)c1sc(Nc2ccc(Oc3ccccc3)cc2)nc1C | -24% | 1% | u | 0 | 7% | 13
Cc1ccc(-c2csc3ncnc(Oc4ccc5c(C)cc(=O)oc5c4)c23)cc1 | 28µM* | 3% | u | -4 | 0% | 6
CCc1ccc(C(=O)Nc2cccc(-c3nc4cc(C(C)C)ccc4o3)c2)cc1 | 25µM* | 3% | 11% | x | -1% | 1
COC(=O)c1ccc(-c2ccco2)n1Cc1nc(-c2ccc(OC)c(OC)c2)oc1C | u | -28% | 10µM* | -12 | 1% | 2
CCOC(=O)c1ccc(NC(=O)CSc2nnc(CNC(=O)c3ccc(OC)cc3)n2CC)cc1 | -4% | 4% | 5% | x | -1% | -12
CC(C)C[C@@H](CN)NC(=O)c1nc[nH]c1C(=O)N[C@@H](CC(C)C)C(=O)CNC[C@H](C)NC(=O)c1nc[nH]c1C(=O)N[C@@H](CC(=O)O)C(=O)O | 1% | 2% | 3% | 2 | -1% | 46*
COc1ccc(CN2CC(=O)N3[C@H]4c5ccc(OC)cc5OC[C@@H]4[C@H](c4ccccc4)[C@]3(C)C2=O)cc1 | 0% | -13% | u | 16 | 1% | 1
